# From ChEMBL document CHEMBL3988442, “University of Dundee, Small-Polar-MMV Screening Library” (2021)
# For some assays here: Results with a measured potency or affinity are listed apart.
# Key:
# Set-up in all cases: scale not given: direction of the effect not stated beside the values
# [1] = molecular target: Protein translocase subunit SecA (Escherichia coli (strain K12)) (UniProt P10408); assay: Assay to Identify E. coli SecA ATPase Inhibitors; format: functional; conditions: 30 µM
# [2] = molecular target: T1, Ubiquitin-activating enzyme e1, putative (Leishmania donovani (strain BPK282A1)) (UniProt E9BSI1); assay: Leishmania donovani Ubiquitin Activating Enzyme (LdE1); format: functional; conditions: 30 µM
# T1 sequence (whole entry): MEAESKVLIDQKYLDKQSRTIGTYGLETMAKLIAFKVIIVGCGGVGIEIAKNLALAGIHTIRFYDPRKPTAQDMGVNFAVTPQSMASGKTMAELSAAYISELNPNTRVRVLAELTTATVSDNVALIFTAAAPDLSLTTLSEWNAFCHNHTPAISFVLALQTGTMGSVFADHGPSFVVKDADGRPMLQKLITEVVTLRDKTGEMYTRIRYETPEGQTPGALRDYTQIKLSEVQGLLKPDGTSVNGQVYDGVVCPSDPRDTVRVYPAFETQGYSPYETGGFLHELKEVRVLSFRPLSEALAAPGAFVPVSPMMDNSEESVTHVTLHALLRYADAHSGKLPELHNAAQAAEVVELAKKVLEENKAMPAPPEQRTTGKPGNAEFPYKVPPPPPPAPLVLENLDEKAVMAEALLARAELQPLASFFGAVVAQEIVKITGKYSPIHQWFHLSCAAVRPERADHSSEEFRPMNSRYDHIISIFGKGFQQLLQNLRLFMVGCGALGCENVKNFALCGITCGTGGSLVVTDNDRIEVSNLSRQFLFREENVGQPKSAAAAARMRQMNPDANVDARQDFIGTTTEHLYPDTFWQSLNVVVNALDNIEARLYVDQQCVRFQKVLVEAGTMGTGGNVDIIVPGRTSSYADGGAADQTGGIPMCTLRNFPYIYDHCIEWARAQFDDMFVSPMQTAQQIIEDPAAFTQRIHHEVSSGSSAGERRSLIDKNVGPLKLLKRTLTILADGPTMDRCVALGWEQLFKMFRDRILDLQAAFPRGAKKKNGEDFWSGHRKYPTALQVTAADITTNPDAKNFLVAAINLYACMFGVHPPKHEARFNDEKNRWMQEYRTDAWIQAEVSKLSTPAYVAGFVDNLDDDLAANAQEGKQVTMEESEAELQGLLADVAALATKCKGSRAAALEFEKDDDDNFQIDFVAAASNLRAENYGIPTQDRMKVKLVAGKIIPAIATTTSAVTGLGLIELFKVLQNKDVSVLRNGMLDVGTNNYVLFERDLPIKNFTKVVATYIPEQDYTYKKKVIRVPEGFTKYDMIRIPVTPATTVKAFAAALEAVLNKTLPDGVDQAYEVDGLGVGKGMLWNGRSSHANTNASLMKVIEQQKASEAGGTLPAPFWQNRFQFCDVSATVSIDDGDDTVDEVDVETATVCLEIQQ
# [3] = molecular target: AMP-activated protein kinase, AMPK (Homo sapiens) (UniProt P54646+O43741+P54619+Q9UGJ0+Q9Y478+Q13131+Q9UGI9); assay: AMP-dependent Kinase enzyme assay. An in vitro enzyme assay that detects ADP turnover that is directly proportional to AMPK activity. This uses naive AMPK that is activated during the assay with MK-8722; format: functional; conditions: 30 µM
# [4] = molecular target: Sialic acid-binding Ig-like lectin 9 (Homo sapiens) (UniProt Q9Y336); assay: Hs-Siglec9 ALPHAscreen SOP 20170721; conditions: 10 µM
# Chain of Sialic acid-binding Ig-like lectin 9 (Homo sapiens) (Q9Y336 whole entry): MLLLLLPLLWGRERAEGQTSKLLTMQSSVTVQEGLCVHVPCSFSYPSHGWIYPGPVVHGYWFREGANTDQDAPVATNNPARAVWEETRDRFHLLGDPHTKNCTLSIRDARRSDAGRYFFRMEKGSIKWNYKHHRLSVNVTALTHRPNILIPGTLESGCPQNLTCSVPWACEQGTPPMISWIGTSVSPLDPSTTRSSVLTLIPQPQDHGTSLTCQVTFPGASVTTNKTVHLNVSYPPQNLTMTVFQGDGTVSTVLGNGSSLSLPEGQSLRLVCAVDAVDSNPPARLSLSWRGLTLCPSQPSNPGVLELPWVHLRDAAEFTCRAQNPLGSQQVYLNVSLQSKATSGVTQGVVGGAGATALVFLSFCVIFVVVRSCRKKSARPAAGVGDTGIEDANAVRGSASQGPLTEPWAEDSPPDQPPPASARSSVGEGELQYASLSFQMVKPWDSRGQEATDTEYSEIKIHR
# Trypanosoma cruzi = assay: Trypanosoma cruzi phosphomannomutase and mannose-1-phosphate guanylyltransferase assay; format: functional; conditions: 10 µM
# [5] = molecular target: T2, Arginase-2, mitochondrial (Homo sapiens) (UniProt P78540); assay: in vitro enzyme assay to detect the production of urea directly proportional to the activity of Arginase II; format: functional; conditions: 33.3 µM; also: in the data most compounds retested in dose-response had high values
# T2 sequence (whole entry): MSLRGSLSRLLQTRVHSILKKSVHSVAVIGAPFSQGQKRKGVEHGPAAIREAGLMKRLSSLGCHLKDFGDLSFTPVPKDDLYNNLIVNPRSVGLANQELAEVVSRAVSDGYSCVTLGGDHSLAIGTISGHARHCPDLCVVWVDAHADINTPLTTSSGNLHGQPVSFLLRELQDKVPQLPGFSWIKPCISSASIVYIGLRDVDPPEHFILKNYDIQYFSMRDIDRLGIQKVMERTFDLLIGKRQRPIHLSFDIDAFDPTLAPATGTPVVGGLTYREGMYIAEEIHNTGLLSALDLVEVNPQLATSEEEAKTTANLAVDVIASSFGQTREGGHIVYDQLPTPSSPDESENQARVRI
# [6] = molecular target: T3, Proteasome subunit beta (Trypanosoma cruzi) (UniProt O96673); assay: Trypanosoma cruzi proteasome chymotrypsin-like activity (TcProtChymo) assay.; also: in the data most compounds retested in dose-response had high values; format: functional; conditions: 9.37 µM
# T3 sequence (whole entry): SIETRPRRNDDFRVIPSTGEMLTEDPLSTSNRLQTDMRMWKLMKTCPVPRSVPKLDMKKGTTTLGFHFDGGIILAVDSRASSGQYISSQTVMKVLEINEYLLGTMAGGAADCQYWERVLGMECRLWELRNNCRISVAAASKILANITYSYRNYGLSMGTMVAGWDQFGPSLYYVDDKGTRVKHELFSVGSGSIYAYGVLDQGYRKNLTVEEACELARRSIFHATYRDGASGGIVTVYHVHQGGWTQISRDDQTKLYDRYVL
# Homo sapiens = organism: Homo sapiens; assay: To identify inhibition of the IFN signalling (Jak-Stat) pathway via expression of an eGFP reporter gene under the control of an IFN-stimulated response element (ISRE) containing MxA promoter.; format: functional; conditions: 30 µM
# [7] = molecular target: T4, Tyrosyl-tRNA synthetase, putative (Trypanosoma cruzi (strain CL Brener)) (UniProt Q4DSP6); assay: Trypanosoma cruzi tyrosyl tRNA synthetase (TcYRS) _High Tyrosine SOP; format: functional; conditions: 30 µM; also: in the data most compounds retested in dose-response had high values
# T4 sequence (whole entry): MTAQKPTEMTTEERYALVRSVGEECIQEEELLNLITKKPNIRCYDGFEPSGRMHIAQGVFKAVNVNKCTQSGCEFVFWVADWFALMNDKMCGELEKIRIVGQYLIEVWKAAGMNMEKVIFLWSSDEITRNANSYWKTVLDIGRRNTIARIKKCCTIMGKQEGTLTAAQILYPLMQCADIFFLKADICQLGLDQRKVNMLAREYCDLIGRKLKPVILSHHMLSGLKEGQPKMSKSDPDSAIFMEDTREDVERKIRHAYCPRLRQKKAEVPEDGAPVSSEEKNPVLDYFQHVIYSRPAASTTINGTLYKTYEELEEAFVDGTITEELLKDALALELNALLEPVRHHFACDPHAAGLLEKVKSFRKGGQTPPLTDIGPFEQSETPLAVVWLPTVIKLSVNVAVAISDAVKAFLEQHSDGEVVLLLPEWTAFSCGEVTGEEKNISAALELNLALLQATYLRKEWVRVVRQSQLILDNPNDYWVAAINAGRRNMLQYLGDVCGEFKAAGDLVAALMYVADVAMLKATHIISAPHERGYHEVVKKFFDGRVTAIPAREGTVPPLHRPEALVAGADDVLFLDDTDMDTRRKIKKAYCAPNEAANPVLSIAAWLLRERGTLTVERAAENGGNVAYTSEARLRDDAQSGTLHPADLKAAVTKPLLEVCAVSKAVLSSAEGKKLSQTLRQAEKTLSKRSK
# [8] = molecular target: T4, Tyrosyl-tRNA synthetase, putative (Trypanosoma cruzi (strain CL Brener)); assay: Trypanosoma cruzi tyrosyl tRNA synthetase (TcYRS) SOP; format: functional; conditions: 30 µM
# [9] = molecular target: Chromo domain-containing protein 1 (Saccharomyces cerevisiae (strain ATCC 204508 / S288c) (Baker's yeast)) (UniProt P32657); assay: ScCHD-1 Enzyme Inhibition Assay; format: functional; conditions: 30 µM; also: in the data most compounds retested in dose-response had high values
# Chain of Chromo domain-containing protein 1 (Saccharomyces cerevisiae (strain ATCC 204508 / S288c) (Baker's yeast)) (P32657 whole entry, the tested form may be a part): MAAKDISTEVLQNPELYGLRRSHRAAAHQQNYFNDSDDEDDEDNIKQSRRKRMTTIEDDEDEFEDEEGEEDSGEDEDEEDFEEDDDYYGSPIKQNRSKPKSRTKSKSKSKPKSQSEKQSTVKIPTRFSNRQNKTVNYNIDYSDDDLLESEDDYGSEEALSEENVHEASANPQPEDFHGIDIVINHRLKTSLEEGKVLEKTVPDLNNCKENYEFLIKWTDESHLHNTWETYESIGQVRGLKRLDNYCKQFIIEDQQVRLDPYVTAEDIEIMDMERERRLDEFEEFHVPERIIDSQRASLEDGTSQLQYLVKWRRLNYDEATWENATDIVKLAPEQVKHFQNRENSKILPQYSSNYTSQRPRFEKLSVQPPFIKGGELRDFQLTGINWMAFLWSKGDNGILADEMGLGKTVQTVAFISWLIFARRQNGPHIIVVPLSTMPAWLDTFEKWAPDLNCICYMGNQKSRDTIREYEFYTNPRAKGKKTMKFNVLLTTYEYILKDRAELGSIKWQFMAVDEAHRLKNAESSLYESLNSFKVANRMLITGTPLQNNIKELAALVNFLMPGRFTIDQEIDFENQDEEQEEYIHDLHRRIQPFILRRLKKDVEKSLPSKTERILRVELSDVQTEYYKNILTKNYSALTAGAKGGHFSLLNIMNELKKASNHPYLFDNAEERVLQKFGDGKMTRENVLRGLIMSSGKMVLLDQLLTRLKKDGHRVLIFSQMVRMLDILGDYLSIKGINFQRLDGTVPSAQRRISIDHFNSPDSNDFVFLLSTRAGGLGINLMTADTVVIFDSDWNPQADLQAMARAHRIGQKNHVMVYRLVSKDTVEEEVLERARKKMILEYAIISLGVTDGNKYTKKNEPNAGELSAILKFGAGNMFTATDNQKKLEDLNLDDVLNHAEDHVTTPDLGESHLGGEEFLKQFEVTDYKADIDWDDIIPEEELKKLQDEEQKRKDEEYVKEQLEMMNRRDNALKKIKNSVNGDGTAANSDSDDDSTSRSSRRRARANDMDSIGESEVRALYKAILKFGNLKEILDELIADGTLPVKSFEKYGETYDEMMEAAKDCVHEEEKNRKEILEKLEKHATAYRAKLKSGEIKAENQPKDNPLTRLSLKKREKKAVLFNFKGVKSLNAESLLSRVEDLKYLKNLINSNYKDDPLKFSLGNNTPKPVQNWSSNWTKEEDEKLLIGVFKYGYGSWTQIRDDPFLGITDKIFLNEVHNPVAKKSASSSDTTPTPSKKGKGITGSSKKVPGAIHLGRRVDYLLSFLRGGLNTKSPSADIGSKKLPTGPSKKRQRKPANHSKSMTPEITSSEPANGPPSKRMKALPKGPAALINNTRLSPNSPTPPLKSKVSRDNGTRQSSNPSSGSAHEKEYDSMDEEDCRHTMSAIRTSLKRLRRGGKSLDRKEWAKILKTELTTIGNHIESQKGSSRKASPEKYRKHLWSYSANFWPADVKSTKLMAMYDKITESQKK
# Chain of Protein translocase subunit SecA (Escherichia coli (strain K12)) (P10408 whole entry): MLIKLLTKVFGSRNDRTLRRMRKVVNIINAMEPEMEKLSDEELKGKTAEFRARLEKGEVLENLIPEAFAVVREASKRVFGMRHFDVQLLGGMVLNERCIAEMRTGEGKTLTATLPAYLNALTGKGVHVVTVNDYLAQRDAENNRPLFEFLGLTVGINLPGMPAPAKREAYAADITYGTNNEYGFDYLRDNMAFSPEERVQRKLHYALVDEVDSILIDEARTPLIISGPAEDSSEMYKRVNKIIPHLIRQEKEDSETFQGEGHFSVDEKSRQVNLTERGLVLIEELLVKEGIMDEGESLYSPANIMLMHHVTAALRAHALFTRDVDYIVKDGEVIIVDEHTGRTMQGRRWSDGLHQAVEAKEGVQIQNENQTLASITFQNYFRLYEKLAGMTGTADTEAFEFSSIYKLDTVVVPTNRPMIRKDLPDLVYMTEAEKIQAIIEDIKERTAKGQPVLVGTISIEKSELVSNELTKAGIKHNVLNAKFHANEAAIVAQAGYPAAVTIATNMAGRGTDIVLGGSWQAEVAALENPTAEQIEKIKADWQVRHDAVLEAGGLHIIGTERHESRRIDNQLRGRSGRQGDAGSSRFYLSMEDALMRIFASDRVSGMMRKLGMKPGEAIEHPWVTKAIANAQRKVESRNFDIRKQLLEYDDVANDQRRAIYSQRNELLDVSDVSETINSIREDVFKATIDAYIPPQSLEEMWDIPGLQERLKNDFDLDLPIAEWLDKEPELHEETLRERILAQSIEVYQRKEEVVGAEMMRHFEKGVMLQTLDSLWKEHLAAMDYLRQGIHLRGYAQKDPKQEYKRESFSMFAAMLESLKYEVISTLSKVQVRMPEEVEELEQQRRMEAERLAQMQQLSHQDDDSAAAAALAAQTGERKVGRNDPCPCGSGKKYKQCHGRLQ
Compound,Percent Effect [1],Percent Effect [2],Percent Effect [3],Percent Effect [4],Percent Effect (Trypanosoma cruzi),Percent Effect [5],Percent Effect [6],Percent Effect (Homo sapiens),Percent Effect [7],Percent Effect [8],Percent Effect [9]
Cc1ncsc1CCC(=O)NCc1cc2n(n1)CCN(C(=O)N(C)C)C2,-0.664%,1.39%,-1.68%,-4.18%,-4.96%,3.97%,15.3%,6.29%,3.16%,2.56%,-1.68%
COc1cccc(CN(C)C(=O)CCC(=O)c2ccc(Cl)cc2)c1OC,-3.29%,-5.48%,-3.03%,3.31%,-0.992%,-7.58%,6.59%,17%,1.04%,8.64%,-4.85%
O=C(NCCNCC1CNc2ccnn2C1)c1ccc(F)cc1 (configuration not stated),-2.2%,8.11%,-6.99%,25.4%,8.3%,0.476%,11.6%,-0.126%,5.82%,14.6%,-2.41%
Cc1cccc(NC(=O)Cn2ncc(SCC(N)=O)c(Cl)c2=O)c1C,-3.9%,5.48%,4.95%,-15.5%,-4.31%,3.18%,22.5%,17.6%,5.38%,5%,79.5%
Cn1ccnc1CN1CCN(CC(O)c2ccco2)CC1 (configuration not stated),-7.57%,18.2%,-3.75%,-8.89%,-1.86%,-0.632%,17.4%,16.1%,6.67%,7.06%,-4.92%
COCC1CN(Cc2ccncc2)Cc2nnn(CC3CC3)c21 (configuration not stated),-1.08%,0%,2.57%,2.54%,0.688%,-1.38%,1.33%,-3.55%,0%,-1.24%,3.24%
O=C(NCCc1cccs1)[C@H]1CO[C@H]2CCNC[C@H]2C1,0.545%,13.5%,0.0792%,-4.42%,-4.99%,6.05%,19.4%,12.4%,1.08%,10.3%,-2.47%
Cc1nc[nH]c1-c1nc2cc(S(=O)(=O)N3CCCC3)ccc2n1C,-4.38%,11%,12.9%,8.67%,6.86%,20%,8.16%,24.3%,7.53%,17.5%,-5.76%
O=c1[nH]c2c(c(=O)n1C1CCCCC1)CCC2Nc1ccccc1Cl (configuration not stated),-2.47%,6.67%,-9.22%,-1.39%,4.71%,92.1%,5.36%,33.1%,-9.52%,-7.69%,-11.3%
Cc1nc(CN(C)C2CCN(Cc3nc4ccccc4s3)C2)no1 (configuration not stated),-6.59%,5.26%,-8.48%,14.1%,4.95%,1.8%,3.81%,-14.2%,10.3%,25.9%,-8.21%
COc1ccc(CCN2CCc3c(nc(C4CC4)n3C)C2)cc1,-2.18%,18.2%,-12.2%,-0.11%,-3.18%,0.356%,9.12%,18.2%,6.8%,2.44%,-7.4%
CCn1nc(C)c(CCn2ccnc2-c2cc3n(n2)CCCNC3)c1C,-3.39%,2.67%,0.691%,0.912%,-3.02%,4.17%,8.2%,12.4%,2.73%,8.64%,-6.3%
CC(=O)N(Cc1noc(C)n1)C1CCN(Cc2ccccc2C#N)C1 (configuration not stated),-1.89%,3.8%,1.41%,1.68%,1.74%,5.38%,6.17%,-5.16%,0%,5.06%,0.362%
O=C1CC(N(C(=O)c2ccc3c(c2)CCC3)C2CC2)C(=O)N1 (configuration not stated),-3.91%,7.59%,-5.04%,-3.45%,-8.21%,4.18%,5.98%,25.8%,-0.493%,1.27%,-6.63%
CCc1nc(CC(=O)N2CCn3c(nnc3C(C)C)C2)cs1,-3.31%,0%,1.23%,1.14%,3.95%,-1.92%,3.68%,-11.4%,2.45%,12.2%,-11%
N#Cc1cn(CC(=O)NC2CC2)c2ccc(Br)cc2c1=O,-3.54%,-2.67%,-3.82%,-2.14%,-1.27%,2.6%,14.7%,-0.582%,0.546%,-3.7%,74.8%
COCCN(C)C(=O)c1ccc(OC)cc1O,-7.04%,0%,0.346%,2.75%,-4.17%,2.4%,18.2%,8.7%,4.17%,8.64%,3.68%
Cc1ccc(CNC(=O)N2CCCCC2CCNS(C)(=O)=O)cc1 (configuration not stated),-1.58%,2.7%,2.59%,-1.08%,-1.74%,-15.2%,12.6%,23.6%,2.65%,2.44%,-4.89%
CCN(CC(=O)NC(C)C)S(=O)(=O)N1CCCCCC1,-2.15%,16.2%,-3.94%,11.8%,2.64%,3.23%,12.3%,5.69%,3.23%,16.1%,-10.9%
CCn1cc(NC(=O)NCC(O)c2ccccc2)cn1 (configuration not stated),-2.26%,12.7%,-8.7%,13.4%,-1.98%,1.52%,3.19%,-8.48%,1.48%,13.9%,-3.66%
CCN(CCn1cccn1)Cc1nc(-c2ccccc2F)oc1C,-1.08%,-6.94%,-5.26%,-5.94%,-0.68%,-0.883%,5.61%,7.62%,1.05%,0%,2.51%
CC(C)c1nnc2n1CCN(Cc1csc(CC(=O)N(C)C)n1)C2,2.63%,18.4%,10.8%,3.17%,-4.7%,-4.6%,11.5%,34.2%,-0.49%,7.32%,-15%
